Screening results deposited in PubChem by Broad Institute.
A selection: hits, their analogues and other compounds. The true share with any hit is near 6.7%.
Pf Dd2 inh = P. falciparum Dd2 growth inhibitors, primary screen, SYBR Green fluorescence, single dose replicates; 72 h; hits give low values; activity change, % at 10 µM; 94,000 compounds, 2.3% hits; AID 1159554, 2015; in the data active = activity change below about -80%; inconclusive = no clear call, values can overlap the other calls
T cruzi growth-1 = T. cruzi intracellular proliferation inhibitors, primary screen, cell-based, beta-gal Tulahuen parasites, NIH3T3 host, luminescence; inhibition, % at 8.34 µM; AID 624255, 2012; 77,000 compounds, 5.9% hits; T. cruzi beta-gal in NIH3T3, GalScreen luminescence, 90 h;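 active = mean inhibition above about 93%, with at least 55% of replicates each passing it, limit read from the data, passing the limit was not always enough; inconclusive = only one of those two conditions holds; inactive = neither condition holds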
C diff HTS = C. difficile growth inhibitors, primary screen, HTS | Clostridium difficile clinical isolate growth, OD600, 24 h; hits give low values | growth activity, negative = inhibition, % at 16 µg/mL (by protocol) | 86,000 compounds, 0.25% hits | AID 1259249, 2017;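 active = mean growth activity at or below -80% and every replicate also at or below -80%; inconclusive = mean at or below -80% but some replicate above -80%; inactive = mean growth activity above -80%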
T cruzi growth-2 = T. cruzi intracellular proliferation inhibitors, confirmation, cell-based, NIH3T3 host, beta-gal parasite, luminescence, cherry-pick; shares compounds with T cruzi growth-1; T. cruzi beta-gal in NIH3T3, GalScreen luminescence, 90 h; inhibition, % at 8.35 µM; 5,600 compounds, 72% hits; AID 651739, 2012;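 active = mean replicate inhibition above about 95% and at least 55% of replicates individually reaching it, limit read from the data; inconclusive = only one of the two criteria is met; inactive = neither criterion is met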
T cruzi growth-3 = inhibitors of intracellular T. cruzi replication, confirmation, NIH3T3 host cells, beta-gal parasites, cherry-pick, set 2; shares compounds with T cruzi growth-1; T. cruzi beta-gal in NIH3T3, GalScreen luminescence, 90 h; inhibition, % at 2.09 µM; 5,600 compounds, 21% hits; AID 651740, 2012;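 active = mean inhibition above about 95%, with at least 55% of replicates also reaching it, limit read from the data; inconclusive = meets just one of the two conditions; inactive = meets neither condition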
3T3 cytotox = cytotoxicity in mouse NIH/3T3 fibroblasts, confirmation, cytotoxicity control for T. cruzi proliferation inhibitor project, cell-based, cherry-pick, single point; NIH/3T3 viability, CellTiter-Glo ATP luminescence, 90 h; 5,600 compounds, 14% hits; shares compounds with T cruzi growth-1; cytotoxicity (signal decrease), % at 8.35 µM; AID 651742, 2012;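 active = mean signal decrease across replicates above about 35% based on untreated-well scatter, with enough replicates individually passing, limit read from the data; inconclusive = no rule stated though some were filed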
3T3 cytotox 2 = NIH/3T3 fibroblast cytotoxicity, confirmation, cytotoxicity control, cell-based, cherry-pick, single point, set 2; shares compounds with T cruzi growth-1; NIH/3T3 viability, CellTiter-Glo ATP luminescence, 90 h; inhibition, % at 24.9 µM; 5,600 compounds, 56% hits;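 active = mean loss of cell viability signal at or above a set limit, and enough replicates individually reaching it; inconclusive = meets only the mean limit or only the replicate share; inactive = meets neither condition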
Of the large screens only hits and unclear results are named; the others gave an inactive call (follow-up assays come after a bar, where shown); ! = not active in a repeat.

C[C@@H]1CCCCO[C@H](CN(C)S(=O)(=O)c2ccccc2)[C@H](C)CN([C@H](C)CO)C(=O)c2cc(NC(=O)Nc3ccccc3)ccc2O1	Pf Dd2 inh -85, T cruzi growth-1 103 (no result: C diff HTS) | T cruzi growth-2 113 | T cruzi growth-3 inactive | 3T3 cytotox inactive | 3T3 cytotox 2 34
O=S(=O)(Cc1ccccc1)N1CCCCN2[C@H](C1)[C@H](c1ccc(-c3cccnc3)cc1)[C@@H]2CO	T cruzi growth-1 98.2 | T cruzi growth-2 inactive | T cruzi growth-3 inactive | 3T3 cytotox inactive | 3T3 cytotox 2 inactive
C[C@@H]1CN([C@@H](C)CO)C(=O)c2c(c3ccccc3n2C)-c2ccccc2CO[C@@H]1CN(C)S(=O)(=O)c1cccc(F)c1	none
O=C(CC1CC1)Nc1ccc2c(c1)[C@@H]1C[C@@H](CC(=O)N3CCc4ccccc4C3)O[C@@H](CO)[C@@H]1O2	none
COCCNC(=O)C[C@@H]1CC[C@H](NS(=O)(=O)c2ccc(C)cc2)[C@@H](CO)O1	none (no result: T cruzi growth-1)
C[C@H](CO)N1C[C@H](C)[C@H](CN(C)S(=O)(=O)c2cccs2)Oc2ncc(C#Cc3ccc(F)cc3)cc2C1=O	T cruzi growth-1 112 | T cruzi growth-2 106 | T cruzi growth-3 inactive | 3T3 cytotox inactive | 3T3 cytotox 2 inactive
COCCNC[C@@H]1[C@@H](c2ccccc2)[C@@H](CO)N1c1nc(C)c(C)s1	none
C[C@H]1CN([C@@H](C)CO)S(=O)(=O)c2ccc(C3=CCCCC3)cc2O[C@H]1CN(C)C(=O)c1ccc(F)cc1	none
Cc1noc(C)c1NC(=O)Nc1cccc2c1O[C@H](CN(C)C(=O)Nc1ccccc1)[C@H](C)CN([C@@H](C)CO)C2=O	none
COc1ccc(C#Cc2ccc([C@H]3[C@H]4CN(C(=O)Nc5cccc(F)c5)CCCCN4[C@H]3CO)cc2)cc1	T cruzi growth-1 113.1 | T cruzi growth-2 104.0 | T cruzi growth-3 inactive | 3T3 cytotox inactive | 3T3 cytotox 2 inactive
COc1cc(CN2CC3(CN(C(=O)c4ccc5c(c4)OCO5)C3)c3c(n(C)c4cc(OC)ccc34)[C@@H]2CO)cc(OC)c1	none (no result: T cruzi growth-1)
Cc1noc(C)c1NC(=O)Nc1cccc2c1O[C@H](CN(C)S(=O)(=O)c1ccc(F)cc1)[C@H](C)CN([C@H](C)CO)C2=O	none
COc1ccccc1NC(=O)N[C@H]1CC[C@@H](CCNS(=O)(=O)c2ccccc2)O[C@@H]1CO	none (no result: C diff HTS)
C[C@@H]1CN([C@H](C)CO)S(=O)(=O)c2ccc(C3=CCCCC3)cc2O[C@@H]1CN(C)C(=O)c1ccc(F)cc1	T cruzi growth-1 113.2 | T cruzi growth-2 107.4 | T cruzi growth-3 inactive | 3T3 cytotox inactive | 3T3 cytotox 2 100.8
Cc1noc(C)c1NC(=O)N(C)C[C@H]1Oc2ncc(C#CC3CC3)cc2C(=O)N([C@H](C)CO)C[C@H]1C	none (no result: C diff HTS)
CCc1cnc(N2[C@H](CO)[C@H](c3ccc(C4=CCCCC4)cc3)[C@@H]2C#N)s1	T cruzi growth-1 103 | T cruzi growth-2 104 | T cruzi growth-3 102 | 3T3 cytotox 38 | 3T3 cytotox 2 40
COc1ccc(NC(=O)Nc2ccc3c(c2)C(=O)N([C@@H](C)CO)C[C@H](C)[C@H](CN(C)C)OCCCC[C@H](C)O3)cc1	T cruzi growth-1 96 | T cruzi growth-2 inactive | T cruzi growth-3 inactive | 3T3 cytotox inactive | 3T3 cytotox 2 inactive
COc1cccc(NC(=O)N2CC3(C2)[C@H](c2ccccc2)[C@@H](CO)N3C(C)=O)c1	none (no result: T cruzi growth-1)
